From PubChem BioAssay (EPA / NIEHS)
“And” between values parts separate entries of the source, which are not always exact repeats. Equal entries are not always repeated. The source holds several records for some structures; these can differ, active in one and inactive in another. The source made the active and inactive calls. How the source made its calls: active means hit-call score of the fitted dose curve at least 0.9, where 1 is the maximum; inactive means score below 0.9.

Experiment: ATG_GRE_CIS: Attagene CIS-FACTORIAL HepG2 Assay for human Glucocorticoid Response Elements (GRE) (AID 2282947)
Conditions: HepG2 GRE cis-reporter, Attagene multiplex mRNA; actives raise or lower the signal
How it was run: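 Cells (HepG2) bearing transfected cis-promoter reporter transcription units were treated with chemical for 24 hours. Reporter mRNA was measured via RT-PCR with capillary electrophoresis, and activity was fitted in both directions relative to DMSO.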

| SMILES | outcome |
| --- | --- |
| CC(C#N)CCC#N (stereo not given) | inactive |
| CN(C)N=O | inactive |
| BrCCBr | inactive |
| CC(C)(OO)c1ccccc1 | inactive |
| CC(C)(C)c1cc(O)ccc1O | inactive |
| COC(=O)c1sccc1S(=O)(=O)NC(=O)Nc1nc(C)nc(OC)n1 | inactive |
| COC[C@H](C)N(C(=O)CCl)c1c(C)csc1C | inactive |
| CCOC(=O)Nc1cccc(OC(=O)Nc2ccccc2)c1 | inactive |
| ClCc1ccccn1 | inactive |
| O=C(Cl)c1ccc(Cl)cc1 | inactive |
| O=P(O)(O)CN(CP(=O)(O)O)CP(=O)(O)O | inactive |
| Oc1ccc(-c2ccccc2)cc1 | inactive |
| CCOP(=O)(CN(CCO)CCO)OCC | inactive |
| C[C@]12CCC(=O)C[C@@H]1CC[C@@H]1[C@@H]2CC[C@]2(C)[C@@H](O)CC[C@@H]12 | inactive |
| ClC1(Cl)C2(Cl)C3(Cl)C4(Cl)C(Cl)(Cl)C5(Cl)C3(Cl)C1(Cl)C5(Cl)C24Cl (stereo not given) | inactive |
| Nc1ccc(N=Nc2ccc(-c3ccc(N=Nc4c(S(=O)(=O)O)cc5cc(S(=O)(=O)O)c(N=Nc6ccccc6)c(O)c5c4N)cc3)cc2)c(N)c1 | inactive |
| CC(=[OH+])/C=C(/C)[O-].CC(=[OH+])/C=C(/C)[O-].CC(=[OH+])/C=C(/C)[O-].[Fe] | inactive |
| Fc1ccc(C2(Cn3cncn3)OC2c2ccccc2Cl)cc1 (stereo not given) | inactive |
| C=C(C)C(=O)[O][Sn]([CH2]CCC)([CH2]CCC)[CH2]CCC | inactive |
| O=c1[nH]c(=O)[nH]c(=O)[nH]1 | inactive |
| C1CCC(NC2CCCCC2)CC1 | inactive |
| Cc1cc(=O)[nH]o1 | inactive |
| O=C/C=C/c1ccccc1 | inactive |
| COP(=S)(OC)Oc1c(Cl)cc(C)cc1Cl | inactive |

Experiment: ATG_ISRE_CIS: Attagene CIS-FACTORIAL HepG2 Assay for human Interferon Regulatory Factor 1 (IRF1) binding to an Interferon-Stimulated Response Element (ISRE) (AID 2282948)
Conditions: HepG2 ISRE cis-reporter (Attagene), mRNA transcription readout; actives raise or lower the signal
How it was run: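 Endogenous transcription factor activity read as reporter transcript abundance via RT-PCR and capillary electrophoresis. HepG2 cells transiently transfected, 24 h chemical exposure. Gain or loss fitted against DMSO baseline.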

| SMILES | outcome | AC50 |
| --- | --- | --- |
| CC(C#N)CCC#N (stereo not given) | inactive | – |
| Cc1ccc(N)cc1Cl | inactive | – |
| Oc1cccc2cccnc12 | inactive | – |
| BrCCBr | inactive | – |
| O=C(O)C(F)(F)C(F)(F)C(F)(F)C(F)(F)C(F)(F)C(F)(F)C(F)(F)C(F)(F)C(F)(F)C(F)(F)F | – | 44.5 µM (active) and 20.1 µM (active) |
| CC(C)(OO)c1ccccc1 | inactive | – |
| CC(C)(C)c1cc(O)ccc1O | inactive | – |
| COC(=O)c1sccc1S(=O)(=O)NC(=O)Nc1nc(C)nc(OC)n1 | inactive | – |
| CC1(C)CCC(Cc2ccc(Cl)cc2)C1(O)Cn1cncn1 (stereo not given) | inactive | – |
| COC[C@H](C)N(C(=O)CCl)c1c(C)csc1C | inactive | – |
| CCOC(=O)Nc1cccc(OC(=O)Nc2ccccc2)c1 | inactive | – |
| ClCc1ccccn1 | inactive | – |
| CCCCP(CCCC)CCCC | inactive | – |
| CC1CN1P(=O)(N1CC1C)N1CC1C (stereo not given) | inactive | – |
| O=P(O)(O)CN(CP(=O)(O)O)CP(=O)(O)O | inactive | – |
| ClCCBr | inactive | – |

| SMILES | outcome | AC50 |
| --- | --- | --- |
| Oc1ccc(-c2ccccc2)cc1 | – | 179 µM (active) |
| CCOP(=O)(CN(CCO)CCO)OCC | inactive | – |
| C[C@]12CCC(=O)C[C@@H]1CC[C@@H]1[C@@H]2CC[C@]2(C)[C@@H](O)CC[C@@H]12 | inactive | – |
| ClC1(Cl)C2(Cl)C3(Cl)C4(Cl)C(Cl)(Cl)C5(Cl)C3(Cl)C1(Cl)C5(Cl)C24Cl (stereo not given) | inactive | – |
| Nc1ccc(N=Nc2ccc(-c3ccc(N=Nc4c(S(=O)(=O)O)cc5cc(S(=O)(=O)O)c(N=Nc6ccccc6)c(O)c5c4N)cc3)cc2)c(N)c1 | inactive | – |
| CC(=[OH+])/C=C(/C)[O-].CC(=[OH+])/C=C(/C)[O-].CC(=[OH+])/C=C(/C)[O-].[Fe] | inactive | – |
| Fc1ccc(C2(Cn3cncn3)OC2c2ccccc2Cl)cc1 (stereo not given) | inactive | – |
| C=C(C)C(=O)[O][Sn]([CH2]CCC)([CH2]CCC)[CH2]CCC | – | 0.612 µM (active) |
| Cc1cc(Cl)ccc1O[C@H](C)C(=O)O | inactive | – |
| CCC(C)c1cccc(C(C)CC)c1O (stereo not given) | inactive | – |
| O=c1[nH]c(=O)[nH]c(=O)[nH]1 | inactive | – |
| C1CCC(NC2CCCCC2)CC1 | inactive | – |
| Cc1cc(=O)[nH]o1 | inactive | – |
| O=C/C=C/c1ccccc1 | inactive | – |
| COP(=S)(OC)Oc1c(Cl)cc(C)cc1Cl | inactive | – |

Experiment: ATG_M_32_CIS: Attagene CIS-FACTORIAL HepG2 Assay for M32 Transcription Factor (Internal Marker) (AID 2282949);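 further: background control marker of the multiplexed CIS panel rather than a real target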
Conditions: HepG2 Attagene cis-factorial M32 reporter, mRNA; actives raise or lower the signal
How it was run: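 HepG2 transfectants (cis-regulated reporter transcription units) dosed 24 h. Reporter mRNA by RT-PCR plus CE, analysed as gain or loss relative to DMSO.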

| SMILES | outcome | AC50 |
| --- | --- | --- |
| CC(C#N)CCC#N (stereo not given) | inactive | – |
| CN(C)N=O | inactive | – |
| Cc1ccc(N)cc1Cl | inactive | – |
| Oc1cccc2cccnc12 | inactive | – |
| BrCCBr | inactive | – |
| O=C(O)C(F)(F)C(F)(F)C(F)(F)C(F)(F)C(F)(F)C(F)(F)C(F)(F)C(F)(F)C(F)(F)C(F)(F)F | inactive | 160 µM (active) |
| CC(C)(OO)c1ccccc1 | inactive | – |
| CC(C)(C)c1cc(O)ccc1O | inactive | – |
| COP(=S)(OC)Oc1ccc(Sc2ccc(OP(=S)(OC)OC)cc2)cc1 | inactive | – |
| CC(C)c1cccc(C(C)C)c1O | inactive | – |
| O=[N+]([O-])c1ccc(O)c([N+](=O)[O-])c1 | inactive | – |
| COC(=O)c1sccc1S(=O)(=O)NC(=O)Nc1nc(C)nc(OC)n1 | inactive | – |
| CC1(C)CCC(Cc2ccc(Cl)cc2)C1(O)Cn1cncn1 (stereo not given) | inactive | – |
| COC[C@H](C)N(C(=O)CCl)c1c(C)csc1C | inactive | – |
| CCOC(=O)Nc1cccc(OC(=O)Nc2ccccc2)c1 | inactive | – |
| ClCc1ccccn1 | inactive | – |
| CCCCP(CCCC)CCCC | inactive | – |
| O=C(Cl)c1ccc(Cl)cc1 | inactive | – |
| CC1CN1P(=O)(N1CC1C)N1CC1C (stereo not given) | inactive | – |
| O=P(O)(O)CN(CP(=O)(O)O)CP(=O)(O)O | inactive | – |

| SMILES | outcome | AC50 |
| --- | --- | --- |
| ClCCBr | inactive | – |
| Oc1ccc(-c2ccccc2)cc1 | inactive | – |
| CCOP(=O)(CN(CCO)CCO)OCC | inactive | – |
| CC(C)c1ccc(CO)cc1 | inactive | – |
| C[C@]12CCC(=O)C[C@@H]1CC[C@@H]1[C@@H]2CC[C@]2(C)[C@@H](O)CC[C@@H]12 | inactive | – |
| ClC1(Cl)C2(Cl)C3(Cl)C4(Cl)C(Cl)(Cl)C5(Cl)C3(Cl)C1(Cl)C5(Cl)C24Cl (stereo not given) | inactive | – |
| Nc1ccc(N=Nc2ccc(-c3ccc(N=Nc4c(S(=O)(=O)O)cc5cc(S(=O)(=O)O)c(N=Nc6ccccc6)c(O)c5c4N)cc3)cc2)c(N)c1 | inactive | – |
| Cc1ccccc1N | inactive | – |
| CC(=[OH+])/C=C(/C)[O-].CC(=[OH+])/C=C(/C)[O-].CC(=[OH+])/C=C(/C)[O-].[Fe] | inactive | – |
| Fc1ccc(C2(Cn3cncn3)OC2c2ccccc2Cl)cc1 (stereo not given) | inactive | – |
| O=[N+]([O-])c1c(Cl)c(Cl)cc(Cl)c1Cl | – | 0.0842 µM (active) |
| C=C(C)C(=O)[O][Sn]([CH2]CCC)([CH2]CCC)[CH2]CCC | inactive | – |
| Cc1cc(Cl)ccc1O[C@H](C)C(=O)O | inactive | – |
| CCC(C)c1cccc(C(C)CC)c1O (stereo not given) | inactive | – |
| O=c1[nH]c(=O)[nH]c(=O)[nH]1 | inactive | – |
| C1CCC(NC2CCCCC2)CC1 | inactive | – |
| Cc1cc(=O)[nH]o1 | inactive | – |
| O=C/C=C/c1ccccc1 | inactive | – |
| COP(=S)(OC)Oc1c(Cl)cc(C)cc1Cl | inactive | – |
